Test results taken from PubChem BioAssay AID2549 (National Center for Advancing Translational Sciences (NCATS), 2010).
Where “and” joins values, the source holds several entries; their conditions need not be identical. Identical values can stand only once. The campaign covered roughly 240,000 compounds. About 1,300 (0.54%) were called active. A call without a number means that no potency is given here. Not shown: some 1% with an inconclusive outcome. Calls come from the whole dose curve; as a rule, active = well fitted inhibition curve with a large enough effect; inconclusive = small, poorly fitted or top-dose-only effect; inactive = flat fitted curve, though single readings scatter. For the sample, actives were picked, then their nearest neighbours and some compounds at random. Some compounds were tested as several samples or in several runs, with calls that do not always agree. Where a SMILES comes first, the peptide text is derived from it. Bridges are numbered along the chain shown (N, C = ends).

Target: ATP-dependent DNA helicase Q1 (Homo sapiens) (UniProt P46063)
Sequence (P46063 whole entry, looked up): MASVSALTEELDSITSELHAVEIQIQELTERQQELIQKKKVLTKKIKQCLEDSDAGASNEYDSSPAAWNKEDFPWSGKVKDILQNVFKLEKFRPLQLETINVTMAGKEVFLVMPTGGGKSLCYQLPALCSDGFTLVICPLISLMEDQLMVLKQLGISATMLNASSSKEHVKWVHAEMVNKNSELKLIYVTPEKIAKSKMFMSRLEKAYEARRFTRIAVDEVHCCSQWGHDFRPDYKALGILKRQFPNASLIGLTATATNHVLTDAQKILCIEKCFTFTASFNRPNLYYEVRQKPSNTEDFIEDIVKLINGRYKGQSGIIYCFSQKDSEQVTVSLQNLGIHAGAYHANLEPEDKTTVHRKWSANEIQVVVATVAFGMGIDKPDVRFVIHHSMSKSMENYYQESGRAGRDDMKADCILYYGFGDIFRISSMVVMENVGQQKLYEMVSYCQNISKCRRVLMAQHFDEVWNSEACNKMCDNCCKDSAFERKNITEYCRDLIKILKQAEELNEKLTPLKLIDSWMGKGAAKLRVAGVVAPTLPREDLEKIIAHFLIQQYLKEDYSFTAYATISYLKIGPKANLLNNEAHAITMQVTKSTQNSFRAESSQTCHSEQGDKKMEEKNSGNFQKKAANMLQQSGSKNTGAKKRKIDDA
Experiment: qHTS Assay for Inhibitors of RecQ-Like Dna Helicase 1 (RECQ1); note: nearly all actives have a fitted effect of over 30% in size
Conditions: RECQ1 DNA unwinding, red fluorescence kinetic read; series mostly up to 57.3 µM
Method in brief: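 50 nM RECQ1T1 preincubated 15 min with compound in Tris pH 8.0 buffer with MgCl2, DTT, Tween-20 and 2.5 ug/ml poly(dI-dC); started with 200 nM TAMRA/BHQ-2 forked duplex and 2 mM ATP. Unwinding read as fluorescence (525/598 nm), two reads 2 h apart.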
Potency is the fitted concentration of half-maximal effect.

Row | SMILES | Potency
1 | CC12CCC(C(=O)N(NC(=O)c3ccccc3O)C1=O)C2(C)C (stereo not given) | 39.8 µM (active)
2 | CC/C=C/C(=O)N1CC2(CC(c3cccc(NC(=O)CC)c3)=NO2)C[C@H]1C(N)=O (stereo not given in full) | inactive
3 | CCOc1ccc(/C=C2\SC(=S)N(NC(=O)c3ccncc3)C2=O)cc1OC | inactive
4 | COc1ccc(Cl)cc1C(=O)NNC(=S)NC(=O)/C=C/c1ccco1 | 31.6 µM (active)
5 | Cc1ccc(OCC(=O)Nc2nnc(-c3ccco3)s2)cc1 | inactive
6 | CCOC(=O)C(CC)/C(C)=N\NC(=O)c1cccc(C)c1 (stereo not given) | inactive
7 | COc1ccc(CNC(=O)C(Cc2ccccc2)n2cccc2)cc1 (stereo not given) | inactive
8 | Cc1ccccc1NC(=O)CN1C(=O)N/C(=C\c2cccn2-c2cccc(C(=O)O)c2)C1=O | 14.1 µM (active)
9 | C[C@H]1CCC[C@@]2(C)CCCC[C@]12O | inactive
10 | COc1ccc(Br)cc1C1C2C=CCC(C)C2C(=O)N1Cc1ccccc1 (stereo not given) | inactive
11 | N#C/C(=C\c1ccc(O)c(O)c1)C(=O)NCc1ccccc1 | inactive and 31.6 µM (active)
12 | CCOC(=O)C1=C(C)N=C2c3ccccc3C(=O)C2C1c1ccc(Br)cc1 (stereo not given) | inactive
13 | O=C(NNC(=O)c1cc2c(s1)CCCC2)c1ccccc1 | inactive
14 | O=C(CCC(=O)c1cccs1)NCc1ccccc1 | inactive
15 | CCOC(OCC)OCC | inactive
16 | O=C(N/N=C/c1ccccn1)c1cccnc1 | inactive
17 | CC(=O)Nc1ccc(Nc2c3ccccc3nc3ccccc23)cc1 | 14.1 µM (active)
18 | COc1cc(OC)c2c(c1C(CCN1CCCCC1)c1ccc(N(C)C)cc1)OC(=O)CC2c1ccc(N(C)C)cc1 (stereo not given) | inactive
19 | O=C1c2ccccc2C(=O)N1Cc1cc(-c2ccccc2Cl)no1 | 31.6 µM (active)
20 | Cc1cc(/C=N/NC(=O)c2cccnc2)c(C)n1CC(C)C | inactive
21 | C=C1CCN(C(CC(C)C)C(=O)N2CCOCC2)S(=O)(=O)c2ccccc21 (stereo not given) | inactive
22 | CC(C)=CCN1CCC2(CCc3ccccc32)CC1 | inactive
23 | COc1ccc(C2CC(O)(c3ccccc3)Oc3cc(C)cc(C)c32)cc1 (stereo not given) | inactive
24 | C/C=C\C=C\C(=O)N1CC2(CC(c3cccc(NC(=O)/C(C)=C\C)c3)=NO2)C[C@H]1C(N)=O (stereo not given in full) | 20 µM (active)

Row | SMILES | Potency
25 | O=C(O)c1ccc(/C=C2/SC(=S)N(c3cccc(C(F)(F)F)c3)C2=O)cc1 | inactive
26 | Cc1nc2ccc(C(=O)N3CCN(c4ccccc4)CC3)cc2s1 | inactive
27 | O=c1[nH]c(=O)c2nc3ccccc3nc2[nH]1 | inactive
28 | Oc1ccc(N=Cc2c(O)ccc3ccccc23)cc1 | inactive
29 | Nc1nc(SCc2ccccc2Cl)n[nH]1 | inactive
30 | Cc1ccc(-c2cc(C(=O)N/N=C/C=C/c3ccco3)c3ccccc3n2)cc1C | inactive
31 | Cc1ccc(N=C2NC(=O)/C(=C/C=C/c3ccco3)S2)cc1C | 22.4 µM (active)
32 | CC(Cc1ccccc1)C(=O)N(C)Cc1ccccc1 (stereo not given) | inactive
33 | Nc1ccc2c3c(cccc13)C(=O)NC2=O | inactive and 25.1 µM (active)
34 | CCCC(=O)Nc1c(O)c2ccccc2[nH]c1=O | inactive
35 | Cc1cccc(-n2nc3c(c2NC(=O)c2ccc(Br)o2)CSC3)c1C | 35.5 µM (active)
36 | CCN=C1SC(CC(=O)Nc2ccc(C)cc2)C(=O)N1CC (stereo not given) | inactive
37 | Cc1ccc(CNC(=O)C2(C(F)(F)F)C/C(=C\Cc3ccccc3)CCCO2)o1 (stereo not given) | inactive
38 | Cc1c(Cl)cccc1NC(=O)CC1SC(=NCC2CCCO2)NC1=O (stereo not given) | inactive
39 | O=C(COC(=O)CCC(=O)c1cccs1)NCc1ccco1 | 7.94 µM (active)
40 | O=c1nc2s/c(=C\c3ccco3)c(=O)n2nc1Cc1ccccc1 | 5.01 µM (active)
41 | COc1ccc(C2=Nn3c(nnc3-c3ccccc3O)SC2)cc1 | inactive
42 | O=C1CN(Cc2ccccc2)S(=O)(=O)c2ccccc21 | inactive
43 | O=c1cc(-c2ccc(O)c(O)c2)oc2cccc(O)c12 | 25.1 µM (active)
44 | COc1ccccc1NC(=S)N1CCN(C(c2ccccc2)c2ccccc2)CC1 | inactive
45 | C/C(=N\NC(=S)NCc1ccccc1)c1ccc(Cl)cc1 | 31.6 µM (active)
46 | Oc1cc(O)c2c(c1)OC(c1ccc(O)c(O)c1)C(O)C2 (stereo not given) | 14.1 µM (active)
47 | CC1CCCC(NC(=O)COC(=O)[C@@H]2CC(O)CN2S(=O)(=O)c2ccc3c(c2)OCCO3)C1C (stereo not given in full) | inactive
48 | COC(=O)c1ccc([C@@H](O)[C@H](C)C(=O)CC(=O)OC(C)(C)C)cc1 | inactive

Row | SMILES | Potency
49 | Cc1cccc(NC(=O)CN2C(=O)c3ccccc3C2=O)c1C | inactive
50 | O=C(CSc1ncn[nH]1)NCc1ccc2c(c1)OCO2 | inactive
51 | O=C(NCc1ccccc1)C1=C[C@@H](C2CCCCC2)C[C@@H](OCc2ccc(CO)cc2)O1 | 15.8 µM (active)
52 | COc1ccc(CCCOC(Cn2ccnc2)c2ccc(OC)cc2)cc1 (stereo not given) | inactive
53 | Fc1ccc(Cl)cc1-c1nc(Nc2ccncc2)c2nccnc2n1 | inactive
54 | C[C@@H]1C(c2ccc(F)cc2)=NN(c2ccc(Br)cc2)[C@H]1C(=O)N1CCOC1=O | 25.1 µM (active)
55 | O=C1C[C@@H](c2ccc3ccccc3c2)N1S(=O)(=O)c1ccccc1[N+](=O)[O-] | inactive
56 | COc1cc(C(F)(F)F)c(C(=O)N(C)c2ccc(Cl)cc2)cn1 | inactive
57 | Cc1cs/c(=N\N=C\c2ccc(O)cc2)n1Cc1ccco1 | inactive
58 | C[C@@H](O)[C@@H]1NC(=O)[C@H](CCCCN)NC(=O)[C@H](Cc2c[nH]c3ccccc23)NC(=O)[C@H](Cc2ccccc2)NC(=O)[C@H](Cc2ccccc2)NC(=O)[C@H](CC(N)=O)NC(=O)[C@H](CCCCN)NC(=O)[C@@H](NC(=O)[C@@H]2CCCN2)CSSC[C@@H](C(=O)N[C@@H](CCCCN)C(=O)O)NC(=O)[C@H](CO)NC(=O)[C@H](CO)NC(=O)[C@H](Cc2ccccc2)NC1=O (H-PCKNFFWKTFSSCK-OH; disulfide 2-13) | inactive
59 | O=C(O)c1cccc(N2C(=O)Nc3ccccc3N2O)c1 | inactive
60 | N#Cc1ccccc1CN1C(=O)S/C(=C/c2cccn2-c2cccc(C(=O)O)c2)C1=O | 28.2 µM (active)
61 | CNC(=O)[C@]1(C(F)(F)F)C[C@H](CCc2ccccc2)CCCO1 | inactive
62 | Cc1cc2nc3c(=O)n(Cc4ccccc4)c(=O)[nH]c3nc2cc1N | inactive
63 | O=C1CSC(=S)N1/N=C/c1ccc(O)c([N+](=O)[O-])c1 | 25.1 µM (active)
64 | O=[N+]([O-])c1ccccc1S(=O)(=O)Nc1cccc2cccnc12 | inactive
65 | CO[C@@]12[C@@H](COC(N)=O)C3=C(C(=O)C(C)=C(N)C3=O)N1C[C@@H]1N[C@@H]12 | inactive
66 | CCC(C)[C@@H](N)C(=O)O (stereo not given in full) | inactive
67 | CC(C)(C)c1cc(C(=O)N/N=C/c2ccc([N+](=O)[O-])s2)n[nH]1 | inactive
68 | O=c1ccn([C@@H]2O[C@H](COP(=O)(O)OP(=O)(O)OP(=O)(O)O)[C@@H](O)[C@H]2O)c(=O)[nH]1 | inactive
69 | CC(C)=CCC[C@]1(C)[C@@H](CC=C(C)C)C[C@@]2(CC=C(C)C)C(=O)[C@]1(C(=O)C(C)C)C(=O)C(CC=C(C)C)=C2O | inactive
70 | COc1cccc(-c2cc(=O)c3cc(NC(=O)c4ccc(C)cc4)ccc3[nH]2)c1 | inactive
71 | CCOc1ccc(NC(=O)CCC(=O)N/N=C/c2ccc([N+](=O)[O-])s2)cc1 | inactive
72 | COc1c(O)cc2oc(-c3ccc(O)c(O)c3)cc(=O)c2c1O | 11.2 µM (active) and 8.91 µM (active)

Row | SMILES | Potency
73 | C=CCCN(C(Cc1ccccc1)C(=O)OC)S(=O)(=O)c1cc(Br)ccc1Br (stereo not given) | inactive
74 | COC(=O)c1ccc(S(=O)(=O)N2CCC(c3nc4ccccc4o3)CC2)cc1 | inactive
75 | CC(C)C(NS(=O)(=O)c1ccc(-c2ccc(Br)cc2)cc1)C(=O)O (stereo not given) | inactive
76 | CC(C)c1cnc(NC(=O)Cc2ccccc2)s1 | inactive
77 | COc1ccc(NC(=O)COc2ccc(C(=O)OCC(=O)N(C)C3CCS(=O)(=O)C3)cc2OC)cc1 (stereo not given) | inactive
78 | CCCCCCOC(=O)NCC(O)c1ccccc1 (stereo not given) | inactive
79 | O=c1c(O)c(Br)ccc2c(Br)c(O)c(O)c(O)c12 | 3.16 µM (active)
80 | Nc1nc2c(ncn2[C@@H]2O[C@H](COP(=O)(O)OP(=O)(O)OP(=O)(O)O)[C@@H](O)C2O)c(=O)[nH]1 (stereo not given in full) | inactive
81 | CCS(=O)(=O)C1=NSC2=NC(=O)/C(=C\c3cc(C)n(-c4cccc(OC)c4)c3C)C(=N)N21 | inactive
82 | O=C(COC(=O)C12CC3CC(CC(C3)C1)C2)NCc1ccco1 | inactive
83 | COc1ccc2c(=O)cc(-c3ccccc3)oc2c1O | inactive
84 | Cc1cc(=O)[nH]c(=S)[nH]1 | inactive
85 | CCOC(=O)COc1cc(O)c2c(=O)cc(-c3ccccc3)oc2c1 | inactive
86 | CC(=O)OC1C([N+]2(C)CCCCC2)C[C@H]2C3CC[C@H]4C[C@H](OC(C)=O)C([N+]5(C)CCCCC5)CC4(C)C3CCC12C (stereo not given in full) | inactive
87 | Cc1cc(=O)[nH]c(SCC(N)=O)c1C#N | inactive
88 | O=C(N/N=C/c1c(Cl)[nH]c2ccccc12)c1sc2ccccc2c1Cl | inactive
89 | COc1cc(OC)c2c(C)cc(=O)oc2c1C(CCN1CCCCC1)c1ccc(N(C)C)cc1 (stereo not given) | inactive
90 | Cc1cccc(C2c3[nH]c4ccccc4c3CCN2C(=O)c2cc(-c3cccn3C)n[nH]2)n1 (stereo not given) | inactive
91 | Cc1c(-c2cccc(Cl)c2)nc2ccccc2c1C(=O)OCC(=O)N(C)C1CCS(=O)(=O)C1 (stereo not given) | inactive
92 | CC(O)[C@@H](N)C(=O)O (stereo not given in full) | inactive
93 | C/C=C(/C)C(=O)Nc1cccc(C2=NOC3(C2)C[C@@H](C(N)=O)N(C(=O)C2(C)CC2)C3)c1 (stereo not given in full) | inactive
94 | O=c1cc(-c2ccc(O)cc2)oc2c([C@@H]3O[C@H](CO)[C@@H](O)[C@H](O)[C@H]3O)c(O)cc(O)c12 | inactive
95 | C=C1CCN(Cc2ccc(OC)cc2)S(=O)(=O)c2ccccc21 | inactive
